TDP-43 yeast inh = rescues yeast growth from TDP-43 toxicity; AID 652104; actives 1.8% (n = 410,000); Potency, µM (titrated, usually from 46.1 µM), for the others: at the highest dose growth rescue (activation), hits mostly activators; TDP-43 expressing yeast growth rescue, BacTiter-Glo, 24 h; also: potency is read from the fitted curve at half-maximal effect; % of control where 0% means no effect; nearly all actives have a fitted effect of over 50% in size
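Yeast cells expressing TDP-43 under galactose induction are exposed to compounds for 24 hr at 30 deg C. BacTiter-Glo luminescence measures growth, so protective compounds score as activators.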
Abeta yeast res = restores growth of yeast expressing A-beta42 peptide; Potency, µM (top dose mostly 46.1 µM), hits mostly activators; actives 0.063% (n = 410,000); yeast expressing A-beta42, growth rescue, OD600, 48 h; response scale: 0% DMSO, 100% iron-clioquinol control; also: potency is read from the fitted curve at half-maximal effect; nearly all actives have a fitted effect of over 55% in size
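Yeast A-beta toxicity model in growth medium with pinned compounds, 48 h at 30 C; growth read as absorbance at 600 nm. Normalized to FeCl3/clioquinol equimolar mix (positive) and DMSO (negative).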
LDHA inh = LDHA (human) enzyme inhibition; P00338; purified LDHA, NADH/diaphorase-resazurin fluorescence; active compounds read low; activity change, % (values are at about 110 or 230 µM); actives 0.15% (n = 480,000); AID 1347041; in the data active = activity change below about -30%; inconclusive = mostly about -25% to -30%;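 also: plate controls were DMSO wells for no effect and wells without enzyme for full effect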
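Enzyme activity of human lactate dehydrogenase 5 (2 nM; 0.06 mM NADH, 0.2 mM pyruvate, 5 min, RT) is measured via a resazurin/diaphorase fluorescence readout of residual NADH.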
PTHR1 agonist = PTHR1 (human) receptor agonism; Q03431; HEK293 GP2 PTHR1 cells, GloSensor cAMP luminescence, 1 h; Potency, µM (series often up to 115 µM), inactives show top-dose activation, usual class: activators; actives 0.075% (n = 410,000); AID 743266; also: potency is read from the fitted curve at half-maximal effect; nearly all actives have a fitted effect of over 55% in size
Target sequence (Q03431 whole entry, looked up): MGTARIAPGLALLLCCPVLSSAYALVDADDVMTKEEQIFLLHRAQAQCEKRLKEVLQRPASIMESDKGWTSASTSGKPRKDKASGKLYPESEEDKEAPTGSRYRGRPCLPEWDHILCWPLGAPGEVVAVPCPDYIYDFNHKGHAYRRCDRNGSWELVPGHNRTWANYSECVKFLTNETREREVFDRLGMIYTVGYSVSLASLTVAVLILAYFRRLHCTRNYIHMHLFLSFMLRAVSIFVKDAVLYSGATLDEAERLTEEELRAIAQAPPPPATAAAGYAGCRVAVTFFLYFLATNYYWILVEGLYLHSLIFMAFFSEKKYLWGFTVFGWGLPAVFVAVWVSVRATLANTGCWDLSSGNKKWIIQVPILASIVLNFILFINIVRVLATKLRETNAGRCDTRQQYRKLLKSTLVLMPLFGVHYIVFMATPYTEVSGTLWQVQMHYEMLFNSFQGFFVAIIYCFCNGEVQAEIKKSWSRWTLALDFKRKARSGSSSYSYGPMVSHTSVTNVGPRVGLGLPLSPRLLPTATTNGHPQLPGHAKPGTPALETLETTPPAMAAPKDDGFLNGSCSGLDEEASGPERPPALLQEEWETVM
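HEK-293-derived GP2 cells expressing PTHR1 and a GloSensor cAMP reporter, 3,000/well, plated overnight, given luciferin plus IBMX (each 0.5 mM as added) for 1 h at 37 °C, then compound for 1 h at 37 °C. Luminescence was read after 15 min at room temperature.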
aSyn yeast inh = alpha-synuclein toxicity inhibition in yeast | AID 652106 | Potency, µM (series often up to 46.1 µM), inactives show top-dose growth rescue (activation), usual class: activators | actives 0.14% (n = 370,000) | Yeast expressing alpha-synuclein, growth rescue, BacTiter-Glo, 24 h; also: potency is read from the fitted curve at half-maximal effect; % of control where 0% means no effect; nearly all actives have a fitted effect of over 65% in size
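Galactose-induced alpha-syn yeast (OD600=0.02, raffinose-pregrown) + pinned cpd, 24 hr, 30 deg C; growth by BacTiter-Glo luminescence. Growth restoration scores as activation.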
FUS suppressor = rescues growth of FUS-expressing yeast; S. cerevisiae FUS-expressing, growth rescue, OD600, 24 h; Potency, µM (titrated, usually from 76.6 µM), most hits filed as activators; actives 0.24% (n = 390,000); AID 1347120;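 also: potency is read from the fitted curve at half-maximal effect; plate controls were DMSO vehicle for no effect and reference control for full effect; nearly all actives have a fitted effect of over 55% in size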
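Steps: raffinose overnight preculture; dilution to OD 0.005 in 2% galactose minimal medium; compound addition (concentration series); 24hr at 30C, 99% humidity; absorbance read at 600 nm.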
Starred values were filed as active, the others as inactive; [ ] = dose if it differs, or a comment. Shown are actives, neighbours in structure and some others; about 1.9% of the full set was active somewhere. Unless noted, calls follow the shape of the dose curve; as a rule, active = well fitted curve in the direction sought with a large enough effect; inconclusive = small, poorly fitted or top-dose-only effect, or another doubt; inactive = no such curve, though single readings can be large; an effect the other way counts as inactive or inconclusive.

How did COc1ccc(-c2cc(=O)oc3cc(C)cc(OCC(=O)OC(C)C)c23)cc1 do in these assays?
LDHA inh: 10

What do the screens show for `Cc1[nH]c2ccccc2c1/C=N/Nc1ccc([N+](=O)[O-])cc1`?
TDP-43 yeast inh: 2.8µM*; Abeta yeast res: inactive; LDHA inh: 0; PTHR1 agonist: -5%; aSyn yeast inh: 10%; FUS suppressor: inactive

How did Cc1ccccc1NC(=O)/C(=C/c1ccccc1)c1ccccc1 do in these assays?
TDP-43 yeast inh: 18%; Abeta yeast res: inactive; LDHA inh: 0; PTHR1 agonist: -10%[57.5 µM]; aSyn yeast inh: -9%; FUS suppressor: inactive

How did COc1ccc(C)cc1S(=O)(=O)N1CCC(C)CC1 do in these assays?
TDP-43 yeast inh: 19%; Abeta yeast res: inactive; LDHA inh: -15; PTHR1 agonist: -20%[57.5 µM]; aSyn yeast inh: 7%; FUS suppressor: inactive

Results for Cc1nc(Nc2ccccc2)sc1C(=O)c1ccc(F)cc1 ?
TDP-43 yeast inh: 22µM*; Abeta yeast res: inactive; LDHA inh: -2; PTHR1 agonist: -16%; aSyn yeast inh: 0%; FUS suppressor: inactive

How did COCn1c(-c2ccc(OC)cc2)nc2ccccc21 do in these assays?
TDP-43 yeast inh: 2%; Abeta yeast res: inactive; LDHA inh: -4; PTHR1 agonist: -24%[57.5 µM]; aSyn yeast inh: -5%; FUS suppressor: inactive

How did CC(C)CC1C(=O)N(Cc2cn(CCC3OCCO3)nn2)CCS(=O)(=O)N1Cc1ccc(-c2ccccc2)cc1 (stereo not given) do in these assays?
TDP-43 yeast inh: 22µM*; Abeta yeast res: inactive; LDHA inh: 2; PTHR1 agonist: -3%; aSyn yeast inh: 0%; FUS suppressor: inconclusive

Results for CC(C)(C)c1ccc(-c2nc(-c3ccc(Br)o3)no2)cc1 ?
LDHA inh: -31*

What do the screens show for `COCCCNc1oc(-c2ccc(COc3ccccc3C)o2)nc1C#N`?
TDP-43 yeast inh: 16µM*; Abeta yeast res: inactive; LDHA inh: 4; PTHR1 agonist: -29%; FUS suppressor: inactive

How did CC(=O)Nc1ccc(-c2nc3ccccc3s2)cc1C do in these assays?
LDHA inh: 0

Results for COc1cccc(CNC(=O)c2ccc(F)c(S(=O)(=O)N3CCCCC3)c2)c1 ?
TDP-43 yeast inh: inconclusive; Abeta yeast res: inactive; LDHA inh: -5; PTHR1 agonist: -13%; aSyn yeast inh: 0%; FUS suppressor: 35µM*

How did CSc1ccccc1NC(=O)CN(C)CC(=O)Nc1c(F)cccc1F do in these assays?
TDP-43 yeast inh: 20%; Abeta yeast res: inactive; LDHA inh: -55*; PTHR1 agonist: -21%; aSyn yeast inh: 1%

Results for COc1ccc([C@H]2CC(=O)C=C(c3ccc(C)cc3)C2)cc1OC ?
TDP-43 yeast inh: 13µM*; Abeta yeast res: inactive; LDHA inh: 6; PTHR1 agonist: -28%; aSyn yeast inh: 4%; FUS suppressor: inactive

How did O=C(CCNc1ccc(F)c(Cl)c1)c1ccco1 do in these assays?
TDP-43 yeast inh: -2%; Abeta yeast res: inactive; LDHA inh: 2; PTHR1 agonist: inactive; aSyn yeast inh: -1%; FUS suppressor: inactive

How did CCC1C/C(=C\c2cc(OC)c(OC)cc2OC)C(=O)/C(=C/c2cc(OC)c(OC)cc2OC)C1 (stereo not given) do in these assays?
TDP-43 yeast inh: 16%; Abeta yeast res: inactive; LDHA inh: -5; PTHR1 agonist: inactive; aSyn yeast inh: 0%; FUS suppressor: inconclusive

How did Cc1cccc(C(=O)O/N=C2\CCCc3ccccc32)c1 do in these assays?
TDP-43 yeast inh: 11µM*; Abeta yeast res: inactive; LDHA inh: -3; PTHR1 agonist: -15%[57.5 µM]; aSyn yeast inh: 0%; FUS suppressor: inactive

What do the screens show for `Cc1ccc(CNC(=O)c2scnc2C)s1`?
LDHA inh: 7

Results for NC1=C(Br)C(=O)c2ncccc2C1=O ?
TDP-43 yeast inh: 11µM*; Abeta yeast res: inactive; LDHA inh: 41; PTHR1 agonist: -22%; aSyn yeast inh: -6%

Results for CC1(C)CC(=O)C(N=Nc2cc(Cl)c(Cl)c(Cl)c2)=C(O)C1 ?
TDP-43 yeast inh: 7%; Abeta yeast res: inactive; LDHA inh: -1; PTHR1 agonist: -19%[57.5 µM]; aSyn yeast inh: 6%; FUS suppressor: inactive

What do the screens show for `O=C(Nc1ccc(F)cc1)c1cccnc1NCCc1ccccc1`?
TDP-43 yeast inh: 13µM*; Abeta yeast res: inactive; LDHA inh: -3; PTHR1 agonist: inactive; aSyn yeast inh: -10%; FUS suppressor: inactive

What do the screens show for `COc1cccc(CNC(=O)c2cc3c(C)nc4ccccc4c3o2)c1`?
TDP-43 yeast inh: 27%; Abeta yeast res: inactive; LDHA inh: -3; PTHR1 agonist: -31%; aSyn yeast inh: 0%; FUS suppressor: inactive

What do the screens show for `CCNc1sc(C(C)=O)c(N)c1C#N`?
LDHA inh: -35*

What do the screens show for `O=C(COCc1cc(-c2cccs2)on1)NCCN1CCCCCC1`?
LDHA inh: 0

Results for O=C(Nc1cc(C(F)(F)F)ccc1N1CCCC1)c1ccc2c(c1)OCO2 ?
TDP-43 yeast inh: 18µM*; Abeta yeast res: inactive; LDHA inh: 2; PTHR1 agonist: inactive; aSyn yeast inh: -17%; FUS suppressor: inactive

Results for CC(C(=O)Nc1cccc(C#N)c1)n1nc(-c2ccccc2)c2c(c1=O)CCCC2 (stereo not given) ?
TDP-43 yeast inh: 28%; Abeta yeast res: inactive; LDHA inh: 0; PTHR1 agonist: -28%; FUS suppressor: inconclusive

How did CCCCCCN1C[C@@H](n2cc(COC(=O)c3ccccc3)nn2)[C@H](O)C[C@@H]1c1ccc(Cl)cc1 do in these assays?
TDP-43 yeast inh: -44%; Abeta yeast res: inactive; LDHA inh: -4; PTHR1 agonist: -31%; aSyn yeast inh: 0%; FUS suppressor: inactive

How did Oc1ccc(Br)cc1-c1nc2cnccn2c1NC1CCCCC1 do in these assays?
TDP-43 yeast inh: inconclusive; Abeta yeast res: inactive; LDHA inh: 4; PTHR1 agonist: inactive; aSyn yeast inh: 0%; FUS suppressor: inactive

Results for CC(=O)C1=CCC(c2ccc(C)cc2)N(S(=O)(=O)c2ccc(C)cc2)C1 (stereo not given) ?
TDP-43 yeast inh: 19%; Abeta yeast res: inactive; LDHA inh: -3; PTHR1 agonist: -15%; aSyn yeast inh: 9%; FUS suppressor: inactive

How did COc1ccc(C2=CC(=O)C[C@H](c3ccc(F)cc3)C2)cc1OC do in these assays?
TDP-43 yeast inh: 22µM*; Abeta yeast res: inactive; LDHA inh: -1; PTHR1 agonist: inactive; aSyn yeast inh: 0%; FUS suppressor: inactive
